# About 410 targets per protein were measured; listed, in parts, are those with the strongest signals and a random draw of the rest.
# B1: rCNL (Clitocybe nebularis), B2ZRS9 (protein)
# chain: SITPGTYNITNVAYTNRLIDLTGSNPAENTLIIGHHLNKTPSGYGNQQWTLVQLPHTTIYTMQAVNPQSYVRVRDDNLVDGAALVGSQQPTPVSIESAGNSGQFRIKIPNLGLALTLPSDANSTPIVLGEVDETSTNQLWAFESVSAV
# Experiments:
# Experiment in all cases: glycan array binding signal (z-score within array); higher = stronger binding
# Details in all cases: glycan notation: IUPAC condensed, linker removed
# [1] = target: Fuc(a1-2)Gal(b1-4)GlcNAc(b1-2)Man(a1-3)[Fuc(a1-2)Gal(b1-4)GlcNAc(b1-2)Man(a1-6)]Man(b1-4)GlcNAc(b1-4)[Fuc(a1-6)]GlcNAc
# Method in brief: (§1)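 The binding signal is a Z-score computed within each array. Data were drawn from 3228 arrays in the Consortium for Functional Glycomics database, restricted to those with a known protein sequence. Scores were averaged over arrays of the same protein sequence at different concentrations or buffers, and over linkers, and negative values can be taken as non-binding.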
# [2] = target: Fuc(a1-2)[Gal(a1-3)]Gal(b1-3)GalNAc
# Method in brief: as §1
# [3] = target: Fuc(a1-2)[Gal(a1-3)]Gal(b1-4)GlcNAc(b1-2)Man
# Method in brief: as §1
# [4] = target: Fuc(a1-2)[GalNAc(a1-3)]Gal(b1-3)GalNAc(a1-3)[Fuc(a1-2)]Gal(b1-4)GlcNAc
# Method in brief: as §1
# [5] = target: Fuc(a1-2)[GalNAc(a1-3)]Gal(b1-4)GlcNAc
# Method in brief: as §1
# [6] = target: Fuc(a1-2)[GalNAc(a1-3)]Gal(b1-4)GlcNAc(b1-2)Man
# Method in brief: as §1
# [7] = target: Fuc(a1-2)[GalNAc(a1-3)]Gal(b1-4)GlcNAc(b1-2)Man(a1-3)[Fuc(a1-2)[GalNAc(a1-3)]Gal(b1-4)GlcNAc(b1-2)Man(a1-6)]Man(b1-4)GlcNAc(b1-4)GlcNAc
# Method in brief: as §1
# [8] = target: Fuc(a1-2)[GalNAc(a1-3)]Gal(b1-4)GlcNAc(b1-3)Gal(b1-4)GlcNAc
# Method in brief: as §1
# [9] = target: Fuc(a1-2)[GalNAc(a1-3)]Gal(b1-4)GlcNAc(b1-3)Gal(b1-4)GlcNAc(b1-3)Gal(b1-4)GlcNAc
# Method in brief: as §1
# [10] = target: Fuc(a1-3)[Gal(b1-4)]GlcNAc
# Method in brief: as §1
# Gal(a1-3)Gal = target: Gal(a1-3)Gal
# Method in brief: as §1
# [11] = target: Gal(a1-3)Gal(b1-3)[Fuc(a1-4)]GlcNAc(b1-2)Man(a1-3)[Gal(a1-3)Gal(b1-3)[Fuc(a1-4)]GlcNAc(b1-2)Man(a1-6)]Man(b1-4)GlcNAc(b1-4)GlcNAc
# Method in brief: as §1
# Gal(a1-3)Gal(b1-4)GlcNAc = target: Gal(a1-3)Gal(b1-4)GlcNAc
# Method in brief: as §1
# [12] = target: Gal(a1-3)Gal(b1-4)GlcNAc(b1-3)GalNAc
# Method in brief: as §1
# [13] = target: Gal(a1-4)Gal(b1-3)GlcNAc(b1-2)Man(a1-3)[Gal(a1-4)Gal(b1-3)GlcNAc(b1-2)Man(a1-6)]Man(b1-4)GlcNAc(b1-4)GlcNAc
# Method in brief: as §1
# Gal(a1-4)Gal(b1-4)Glc = target: Gal(a1-4)Gal(b1-4)Glc
# Method in brief: as §1
# [14] = target: Gal(b1-3)GalNAc(b1-4)Gal(b1-4)Glc
# Method in brief: as §1
# [15] = target: Gal(b1-3)GlcNAc(a1-3)Gal(b1-4)GlcNAc
# Method in brief: as §1
# [16] = target: Gal(b1-3)GlcNAc(b1-3)Gal(b1-4)GlcNAc(b1-3)Gal(b1-4)GlcNAc(b1-2)[Gal(b1-3)GlcNAc(b1-3)Gal(b1-4)GlcNAc(b1-3)Gal(b1-4)GlcNAc(b1-6)]Man(a1-6)[Gal(b1-3)GlcNAc(b1-3)Gal(b1-4)GlcNAc(b1-3)Gal(b1-4)GlcNAc(b1-2)Man(a1-3)]Man(b1-4)GlcNAc(b1-4)[Fuc(a1-6)]GlcNAc
# Method in brief: as §1
# [17] = target: Gal(b1-3)GlcNAc(b1-6)[Gal(b1-3)]GalNAc
# Method in brief: as §1
# Gal(b1-3)GlcNAc6S = target: Gal(b1-3)GlcNAc6S
# Method in brief: as §1
# [18] = target: Gal(b1-3)[Neu5Ac(b2-6)]GalNAc
# Method in brief: as §1
# Gal(b1-4)Gal = target: Gal(b1-4)Gal
# Method in brief: as §1
# [19] = target: Gal(b1-4)GlcNAc(b1-2)Man(a1-3)Man(b1-4)GlcNAc(b1-4)GlcNAc
# Method in brief: as §1
# [20] = target: Gal(b1-4)GlcNAc(b1-2)Man(a1-3)[Gal(b1-4)GlcNAc(b1-2)Man(a1-6)]Man(b1-4)GlcNAc(b1-4)GlcNAc
# Method in brief: as §1
# [21] = target: Gal(b1-4)GlcNAc(b1-2)[Gal(b1-4)GlcNAc(b1-4)]Man(a1-3)[GlcNAc(b1-4)][Gal(b1-4)GlcNAc(b1-2)[Gal(b1-4)GlcNAc(b1-6)]Man(a1-6)]Man(b1-4)GlcNAc(b1-4)GlcNAc
# Method in brief: as §1
# [22] = target: Gal(b1-4)GlcNAc(b1-3)Gal(b1-4)GlcNAc(b1-2)[Gal(b1-4)GlcNAc(b1-3)Gal(b1-4)GlcNAc(b1-6)]Man(a1-6)[Gal(b1-4)GlcNAc(b1-3)Gal(b1-4)GlcNAc(b1-2)Man(a1-3)]Man(b1-4)GlcNAc(b1-4)[Fuc(a1-6)]GlcNAc
# Method in brief: as §1
# Gal3S6S(b1-4)GlcNAc6S = target: Gal3S6S(b1-4)GlcNAc6S
# Method in brief: as §1
# Gal6S(b1-3)GlcNAc = target: Gal6S(b1-3)GlcNAc
# Method in brief: as §1
# [23] = target: GalNAc(a1-3)GalNAc(b1-3)Gal(a1-4)Gal(b1-4)Glc
# Method in brief: as §1
# GalNAc(b1-3)GlcNAc = target: GalNAc(b1-3)GlcNAc
# Method in brief: as §1
# GalNAc(b1-4)GlcNAc = target: GalNAc(b1-4)GlcNAc
# Method in brief: as §1
# [24] = target: GalNAc(b1-4)GlcNAc(b1-2)Man
# Method in brief: as §1
# [25] = target: GalNAc(b1-4)GlcNAc(b1-3)GalNAc(b1-4)GlcNAc
# Method in brief: as §1
# GalNAc(b1-4)GlcNAc6S = target: GalNAc(b1-4)GlcNAc6S
# Method in brief: as §1
# GalNAc6S(b1-4)GlcNAc = target: GalNAc6S(b1-4)GlcNAc
# Method in brief: as §1
# [26] = target: GlcNAc(b1-2)Man(a1-3)[GlcNAc(b1-4)][GlcNAc(b1-2)Man(a1-6)]Man(b1-4)GlcNAc(b1-4)[Fuc(a1-6)]GlcNAc
# Method in brief: as §1
# [27] = target: GlcNAc(b1-3)Gal(b1-4)GlcNAc(b1-3)Gal(b1-4)GlcNAc(b1-3)Gal(b1-4)GlcNAc(b1-2)Man(a1-3)[GlcNAc(b1-3)Gal(b1-4)GlcNAc(b1-3)Gal(b1-4)GlcNAc(b1-3)Gal(b1-4)GlcNAc(b1-2)Man(a1-6)]Man(b1-4)GlcNAc(b1-4)[Fuc(a1-6)]GlcNAc
# Method in brief: as §1
# [28] = target: GlcNAc(b1-3)Gal(b1-4)GlcNAc(b1-3)Gal(b1-4)GlcNAc(b1-3)GalNAc
# Method in brief: as §1
# GlcNAc(b1-3)GalNAc = target: GlcNAc(b1-3)GalNAc
# Method in brief: as §1
# GlcNAc(b1-4)GlcNAc = target: GlcNAc(b1-4)GlcNAc
# Method in brief: as §1
# [29] = target: GlcNAc6S(b1-3)Gal(b1-4)GlcNAc
# Method in brief: as §1
# Kdn(a2-3)Gal(b1-4)Glc = target: Kdn(a2-3)Gal(b1-4)Glc
# Method in brief: as §1
# Kdn(a2-6)Gal(b1-4)GlcNAc = target: Kdn(a2-6)Gal(b1-4)GlcNAc
# Method in brief: as §1
# [30] = target: Man(a1-2)Man(a1-6)[Man(a1-3)]Man(a1-6)[Man(a1-2)Man(a1-2)Man(a1-3)]Man
# Method in brief: as §1
# Man(a1-6)Man = target: Man(a1-6)Man
# Method in brief: as §1
# [31] = target: Neu5Ac(a2-3)Gal(b1-3)GalNAc6S
# Method in brief: as §1
# [32] = target: Neu5Ac(a2-3)Gal(b1-4)GlcNAc(b1-2)Man(a1-3)[GlcNAc(b1-4)][Neu5Ac(a2-3)Gal(b1-4)GlcNAc(b1-2)Man(a1-6)]Man(b1-4)GlcNAc(b1-4)GlcNAc
# Method in brief: as §1
# [33] = target: Neu5Ac(a2-6)Gal(b1-4)GlcNAc(b1-2)[Neu5Ac(a2-6)Gal(b1-4)GlcNAc(b1-6)]Man(a1-6)[Neu5Ac(a2-6)Gal(b1-4)GlcNAc(b1-2)Man(a1-3)][GlcNAc(b1-4)]Man(b1-4)GlcNAc(b1-4)GlcNAc
# Method in brief: as §1
# [34] = target: Neu5Ac(a2-6)Gal(b1-4)GlcNAc(b1-3)Gal(b1-4)GlcNAc(b1-3)Gal(b1-4)GlcNAc(b1-2)Man(a1-3)[Neu5Ac(a2-6)Gal(b1-4)GlcNAc(b1-3)Gal(b1-4)GlcNAc(b1-3)Gal(b1-4)GlcNAc(b1-2)Man(a1-6)]GalNAc
# Method in brief: as §1
# [35] = target: Neu5Ac(a2-6)Gal(b1-4)GlcNAc(b1-3)[Neu5Ac(a2-6)Gal(b1-4)GlcNAc(b1-6)]GalNAc
# Method in brief: as §1
# [36] = target: Neu5Ac(b2-6)Gal(b1-4)GlcNAc
# Method in brief: as §1
binder,measurement,setting,value
B1,glycan array binding signal (z-score),[1],-0.116
same,glycan array binding signal (z-score),[2],-0.222
same,glycan array binding signal (z-score),[3],-0.215
same,glycan array binding signal (z-score),[4],2.47
same,glycan array binding signal (z-score),[5],3.08
same,glycan array binding signal (z-score),[6],3.12
same,glycan array binding signal (z-score),[7],4
same,glycan array binding signal (z-score),[8],3.46
same,glycan array binding signal (z-score),[9],3.25
same,glycan array binding signal (z-score),[10],-0.299
same,glycan array binding signal (z-score),Gal(a1-3)Gal,-0.297
same,glycan array binding signal (z-score),[11],-0.27
same,glycan array binding signal (z-score),Gal(a1-3)Gal(b1-4)GlcNAc,-0.098
same,glycan array binding signal (z-score),[12],-0.129
same,glycan array binding signal (z-score),[13],-0.187
same,glycan array binding signal (z-score),Gal(a1-4)Gal(b1-4)Glc,-0.261
same,glycan array binding signal (z-score),[14],-0.287
same,glycan array binding signal (z-score),[15],-0.21
same,glycan array binding signal (z-score),[16],-0.203
same,glycan array binding signal (z-score),[17],-0.215
same,glycan array binding signal (z-score),Gal(b1-3)GlcNAc6S,-0.226
same,glycan array binding signal (z-score),[18],-0.305
same,glycan array binding signal (z-score),Gal(b1-4)Gal,-0.215
same,glycan array binding signal (z-score),[19],-0.275
same,glycan array binding signal (z-score),[20],-0.13
same,glycan array binding signal (z-score),[21],-0.041
same,glycan array binding signal (z-score),[22],-0.147
same,glycan array binding signal (z-score),Gal3S6S(b1-4)GlcNAc6S,-0.283
same,glycan array binding signal (z-score),Gal6S(b1-3)GlcNAc,-0.224
same,glycan array binding signal (z-score),[23],-0.001
same,glycan array binding signal (z-score),GalNAc(b1-3)GlcNAc,4.24
same,glycan array binding signal (z-score),GalNAc(b1-4)GlcNAc,6.23
same,glycan array binding signal (z-score),[24],6.09
same,glycan array binding signal (z-score),[25],7.74
same,glycan array binding signal (z-score),GalNAc(b1-4)GlcNAc6S,4.96
same,glycan array binding signal (z-score),GalNAc6S(b1-4)GlcNAc,7.28
same,glycan array binding signal (z-score),[26],-0.228
same,glycan array binding signal (z-score),[27],-0.217
same,glycan array binding signal (z-score),[28],-0.218
same,glycan array binding signal (z-score),GlcNAc(b1-3)GalNAc,-0.286
same,glycan array binding signal (z-score),GlcNAc(b1-4)GlcNAc,-0.304
same,glycan array binding signal (z-score),[29],-0.273
same,glycan array binding signal (z-score),Kdn(a2-3)Gal(b1-4)Glc,-0.301
same,glycan array binding signal (z-score),Kdn(a2-6)Gal(b1-4)GlcNAc,-0.285
same,glycan array binding signal (z-score),[30],-0.296
same,glycan array binding signal (z-score),Man(a1-6)Man,-0.294
same,glycan array binding signal (z-score),[31],-0.232
same,glycan array binding signal (z-score),[32],-0.226
same,glycan array binding signal (z-score),[33],-0.222
same,glycan array binding signal (z-score),[34],-0.13
same,glycan array binding signal (z-score),[35],-0.221
same,glycan array binding signal (z-score),[36],-0.31
